40 compounds from PubChem BioAssay (Tox21) can be followed below.

SMILES strings stand for the structures. Inconclusive results are not listed. A call without a number means that no potency is given here. Activity calls are given as the source filed them. The call rests on the fitted dose curve; in most records, active means well fitted cell-killing curve with a large enough effect in the repeat runs; inconclusive means weak or mixed curves, or effect the other way; inactive means flat fitted curve, though single readings scatter.
Potency means the concentration at half of the fitted maximal effect.

This test can be described thus: qHTS RealTime-Glo MT Cell Viability Assay in HepG2 cells - 0 hour (AID 1224889). Further: nearly all actives have a fitted effect of over 50% in size. Particulars: RealTime-Glo luminescence; series mostly up to 76.8 µM. An excerpt: U.S. Tox21 Program National Center for Advancing Translational Sciences [NCATS] NIH Chemical Genomics Center [NCGC] U.S. Environmental Protection Agency [EPA] National Institutes of Environmental Health Sciences [NIEHS] National Toxicology Program [NTP] U.S. Food and Drug Administration [FDA] Tox21 Assay Overview: Measure of cell viability is critical in the cell-base assay. Analysis of cell viability is necessary for the characterization of cell responses to cytotoxic drugs and environmental stress. A RealTime-Glo MT Cell Viability Assay to monitor cell viability in real time of continues cell culture during 40 hours of compound treatment was used to screen Tox21 10K library compounds in HepG2 cells. The RealTime-Glo MT Cell Viability Assay is a nonlytic, homogeneous, bioluminescent method to measure cell viability in real time using a simple, plate-based method. The assay involves adding NanoLuc luciferase and a cell-permeant prosubstrate to cells in culture. Viable cells reduce the proprietary prosubstrate to generate a substrate for NanoLuc luciferase. This substrate diffuses from cells into the surrounding culture medium, where it is rapidly used by the NanoLuc Enzyme to produce a luminescent signal. The signal correlates with the number of viable cells, making the assay well suited for cytotoxicity studies.
Tox21 Assay Protocol Summary: The mixture of HepG2 cell suspension and reagents were dispensed at 600cells/6 ul/well in 1536-well tissue culture treated black solid bottom plates using a Multidrop dispenser. After the assay plates were incubated at a 37 C/5% CO2 incubator for 5 hours, 23 nL of compounds dissolved in DMSO, positive and negative controls was transferred to the assay plate by a pintool work station. The plates were incubated at 37 C for 40 hours. The luminescence intensity were measured at 0h, 8h, 16h, 24h, 32h and 40h time points using ViewLux plate reader during compound treatment.
(qHTS replaces the single test concentration by a dilution series.)
For the compound `O=C(NCCO[N+](=O)[O-])c1cccnc1`, the Potency result was “inactive”.
Take `Nc1ccc([N+](=O)[O-])c(C(F)(F)F)c1`: the Potency entry is “inactive”.
The same measure, in the same setting: the value for `CCCC(=O)Nc1ccc(O)c(C(C)=O)c1` was “inactive”.
The same measure, in the same setting: the value for `Nc1ccccc1S(=O)(=O)c1ccccc1` was “inactive”; that for `CCCCCCCCCCCc1ccccc1` was “inactive”; that for `C[C@@H]1C[C@H]2O[C@@]3(O[C@@H]2C(C)(C)O)[C@H](O)[C@@]2(C)[C@@H]4CC[C@H]5C(C)(C)[C@@H](O[C@@H]6OC[C@@H](O)[C@H](O)[C@H]6O)CC[C@@]56C[C@@]46CC[C@]2(C)[C@@H]13` was 2.16 µM (active).
`O=C1c2ccccc2S(=O)(=O)N1CCCCN1CCN(c2ncccn2)CC1`: the Potency result is “inactive”.
On the same count and under the same terms, under `CC1CCC(=O)C1=O` (stereo not given) stands “inactive”; under `COc1ccc(C(=O)Nc2nc3ccccc3c(NCc3ccccc3)c2C#N)cc1`, “inactive”; under `COc1ccc(C(=O)c2ccc(OC)cc2O)c(O)c1`, “inactive”.
On to `Cc1nn(C)c(Oc2ccccc2)c1/C=N/OCc1ccc(C(=O)OC(C)(C)C)cc1`, for which the Potency entry was “inactive”.
Same read-out and setting: the value for `C=C1[C@H]2CC[C@@H]3[C@H]2C(C)(C)CCC[C@]13C` was “inactive”; that for `COc1ccc2cccc(CCNC(C)=O)c2c1` was “inactive”.
Same read-out and setting: under `ClCCOCCOCCCl` stands “inactive”.
Same read-out and setting: under `O=C1OC(=O)C2C3C=CC(C3)C12` (stereo not given) stands “inactive”; under `CCO[Si](CCCCl)(OCC)OCC`, “inactive”; under `CCN(CC)c1ccc(C(=C2C=CC(=[N+](CC)CC)C=C2)c2cc(S(=O)(=O)O)ccc2S(=O)(=O)[O-])cc1`, “inactive”.
Turning to `CC(CSC(=O)c1ccccc1)C(=O)N1C[C@@H](Sc2ccccc2)C[C@H]1C(=O)O` (stereo not given in full), the activity change, negative = cytotoxicity is -0.48% [at 15.8 µM] (inactive).
As for `O=C(O)C1(C(=O)O)CCC1.[NH2-].[NH2-].[Pt+2]`, the Potency result is “inactive”.
On the same count and under the same terms, under `CCO[C@H](Cc1ccc(OCCc2ccc(OS(C)(=O)=O)cc2)cc1)C(=O)O` stands “inactive”; under `CC(=O)c1ccc2c(c1)N(CCCN(C)C)c1ccccc1S2`, “inactive”; under `O=C(O)c1ccc(-n2nc(-c3ccccc3O)nc2-c2ccccc2O)cc1`, “inactive”.
Turning to `NCC(=O)O`, the activity change, negative = cytotoxicity was 5.3% [at 15.8 µM] (inactive).
For `NC(=O)C(c1ccccc1)(c1ccccc1)[C@@H]1CCN(CCc2ccc3c(c2)CCO3)C1`, the Potency entry is “inactive”.
On the same count and under the same terms, the value for `CC(=O)[O][Al][O]C(C)=O` was “inactive”.
Still for that read-out and setting: the value for `CCC(=O)O[C@]1(C(=O)CCl)[C@@H](C)C[C@H]2[C@@H]3CCC4=CC(=O)C=C[C@]4(C)[C@@]3(F)[C@@H](O)C[C@@]21C` was “inactive”; that for `Nc1ccc(S(=O)(=O)Nc2ccccc2)cc1` was “inactive”.
The same measure, in the same setting: the value for `CN(C)CCN(Cc1ccsc1)c1ccccn1` was “inactive”; that for `C=CC1CC2C=CC1C2` (stereo not given) was “inactive”; that for `O=C(O)C(S)C(S)C(=O)O` (stereo not given) was “inactive”.
Regarding `CC(C)(C)Cl`, the Potency result was “inactive”.
Take `CC(C)(COC(=O)c1ccccc1)COC(=O)c1ccccc1`: the Potency entry was “inactive”.
On to `CC[N+]1(CC)CCC(=C(c2ccccc2)c2ccccc2)C1C` (stereo not given), for which the Potency entry was “inactive”.
Same read-out and setting: the value for `CCOC(=O)C(=O)CCc1ccccc1` was “inactive”; that for `O=C(Nc1ccc(S(=O)(=O)N2CCOCC2)cc1)c1cc(Cl)ccc1NS(=O)(=O)c1ccc(Cl)s1` was 9.52 µM (active); that for `CCOCC(O)COc1ccc(NC(=O)CC[S+](C)C)cc1` (stereo not given) was “inactive”.
As to `c1ccc(CNCCNCc2ccccc2)cc1`, the Potency entry was “inactive”.
The same measure, in the same setting: under `Nc1ccc(N)c2c1C(=O)c1ccccc1C2=O` stands “inactive”; under `CCNc1cc(O)ccc1C`, “inactive”; under `CC(C)OC(=O)C(C)N(C(=O)c1ccccc1)c1ccc(F)c(Cl)c1` (stereo not given), “inactive”.
